In PubChem BioAssay (EPA / NIEHS) one finds outcome and AC50 data, which are given here for 40 compounds.

Each structure is given as a SMILES string. Calls of active or inactive are those of the source. Rule for the calls: active = hit-call score of the fitted dose curve at least 0.9, where 1 is the maximum; inactive = score below 0.9.

Fatty acid synthase (Homo sapiens), sequence (P49327 whole entry, looked up): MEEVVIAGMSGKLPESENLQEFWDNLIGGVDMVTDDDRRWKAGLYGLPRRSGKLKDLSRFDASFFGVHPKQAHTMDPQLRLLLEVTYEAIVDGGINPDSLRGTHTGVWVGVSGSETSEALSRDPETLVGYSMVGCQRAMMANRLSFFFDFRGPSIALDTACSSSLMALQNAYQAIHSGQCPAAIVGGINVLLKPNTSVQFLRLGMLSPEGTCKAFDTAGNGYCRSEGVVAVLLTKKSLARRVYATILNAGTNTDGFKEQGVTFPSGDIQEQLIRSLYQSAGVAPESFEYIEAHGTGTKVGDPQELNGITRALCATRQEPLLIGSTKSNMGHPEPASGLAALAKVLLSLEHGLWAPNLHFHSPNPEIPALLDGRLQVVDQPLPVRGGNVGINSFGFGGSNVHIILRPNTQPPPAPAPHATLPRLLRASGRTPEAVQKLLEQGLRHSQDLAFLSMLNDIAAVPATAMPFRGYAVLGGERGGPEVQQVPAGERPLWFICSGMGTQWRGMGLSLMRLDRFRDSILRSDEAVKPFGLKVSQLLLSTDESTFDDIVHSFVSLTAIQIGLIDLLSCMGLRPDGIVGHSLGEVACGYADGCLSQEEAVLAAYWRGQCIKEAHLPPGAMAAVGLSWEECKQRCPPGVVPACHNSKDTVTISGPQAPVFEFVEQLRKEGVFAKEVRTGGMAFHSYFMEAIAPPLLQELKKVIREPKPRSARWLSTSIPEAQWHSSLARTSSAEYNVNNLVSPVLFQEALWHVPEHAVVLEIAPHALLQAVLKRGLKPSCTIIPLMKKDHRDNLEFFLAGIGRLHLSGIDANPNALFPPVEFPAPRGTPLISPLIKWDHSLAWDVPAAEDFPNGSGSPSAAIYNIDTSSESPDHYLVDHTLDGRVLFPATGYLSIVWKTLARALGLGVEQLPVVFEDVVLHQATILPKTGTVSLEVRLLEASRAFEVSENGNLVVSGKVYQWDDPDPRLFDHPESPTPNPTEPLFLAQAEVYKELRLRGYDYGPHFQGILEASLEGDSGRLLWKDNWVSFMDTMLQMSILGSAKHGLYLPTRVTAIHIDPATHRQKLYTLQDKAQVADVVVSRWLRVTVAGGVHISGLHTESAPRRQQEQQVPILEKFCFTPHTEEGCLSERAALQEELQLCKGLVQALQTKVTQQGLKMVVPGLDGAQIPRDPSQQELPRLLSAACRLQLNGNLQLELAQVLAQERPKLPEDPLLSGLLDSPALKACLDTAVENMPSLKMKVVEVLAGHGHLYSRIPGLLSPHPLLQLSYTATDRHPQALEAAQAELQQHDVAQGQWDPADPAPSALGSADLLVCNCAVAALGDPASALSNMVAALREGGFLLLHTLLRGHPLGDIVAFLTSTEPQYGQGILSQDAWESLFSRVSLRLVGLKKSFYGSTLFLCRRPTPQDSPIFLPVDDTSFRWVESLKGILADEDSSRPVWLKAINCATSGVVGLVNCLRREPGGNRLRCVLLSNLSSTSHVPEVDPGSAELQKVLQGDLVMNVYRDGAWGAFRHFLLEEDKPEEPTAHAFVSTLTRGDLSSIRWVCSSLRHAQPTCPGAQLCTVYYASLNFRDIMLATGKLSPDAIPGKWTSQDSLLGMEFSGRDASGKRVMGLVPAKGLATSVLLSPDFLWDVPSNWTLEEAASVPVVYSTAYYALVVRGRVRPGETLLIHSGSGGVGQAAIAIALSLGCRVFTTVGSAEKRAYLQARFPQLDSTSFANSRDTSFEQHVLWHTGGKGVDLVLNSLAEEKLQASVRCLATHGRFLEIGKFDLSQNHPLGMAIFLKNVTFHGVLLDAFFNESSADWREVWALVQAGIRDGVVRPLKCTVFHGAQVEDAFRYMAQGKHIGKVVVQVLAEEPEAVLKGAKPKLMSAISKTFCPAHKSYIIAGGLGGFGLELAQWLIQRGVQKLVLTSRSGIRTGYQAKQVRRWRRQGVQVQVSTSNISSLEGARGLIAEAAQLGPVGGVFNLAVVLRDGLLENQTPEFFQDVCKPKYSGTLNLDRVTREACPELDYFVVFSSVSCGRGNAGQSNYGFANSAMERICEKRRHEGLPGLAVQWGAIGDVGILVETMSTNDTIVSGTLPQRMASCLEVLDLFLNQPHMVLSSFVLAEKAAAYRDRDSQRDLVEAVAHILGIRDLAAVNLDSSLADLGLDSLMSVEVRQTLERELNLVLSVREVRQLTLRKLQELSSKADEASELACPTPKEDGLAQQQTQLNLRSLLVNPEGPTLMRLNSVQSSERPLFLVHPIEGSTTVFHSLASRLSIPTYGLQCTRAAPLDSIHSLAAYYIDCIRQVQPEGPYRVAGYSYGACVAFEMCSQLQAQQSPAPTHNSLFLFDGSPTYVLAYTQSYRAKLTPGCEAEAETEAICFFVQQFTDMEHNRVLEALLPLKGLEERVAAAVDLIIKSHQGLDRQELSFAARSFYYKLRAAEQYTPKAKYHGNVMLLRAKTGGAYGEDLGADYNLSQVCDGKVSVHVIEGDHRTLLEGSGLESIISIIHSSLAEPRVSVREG

Read-out in this assay: Fatty acid synthase (Homo sapiens) (UniProt P49327)
Kind of assay: LTEA_HepaRG_FASN: Life Technologies and Expression Analysis (LTEA) Assay for Fatty Acid Synthase (FASN) using HepaRG (AID 2283448). The note with it: mRNA level, 48 h; actives raise or lower the signal. On the procedure: LTEA_HepaRG is a cell based, multiplexed-readout assay that uses HepaRG, a human liver cell line, with measurements taken at 48 hours after chemical dosing on a 96-well plate.LTEA_HepaRG_FASN is one of 102 assay component(s) measured in the LTEA HepaRG cell culture assay. It is a marker of Steatosis.Data from the assay component LTEA_HepaRG_FASN was analyzed into 1 endpoint. This assay endpoint, LTEA_HepaRG_FASN, was analyzed with bidirectional fitting relative to DMSO as the negative control and baseline of activity. Using a type of inducible reporter, measures of mRNA induction for gain or loss-of-signal activity can be used to understand regulation of transcription factor activity. To generalize the intended target to other relatable targets, this assay endpoint is annotated to the lyase intended target family, where the subfamily is fatty acid synthase.
A total of 1060 chemcials from the ToxCast library were tested in eight-point concentration-response experiments. Cell culture and cytotoxicity assays were conducted at Thermo Fisher Scientific's Custom Services facility (Madison, WI). A single lot of human HepaRG cells (Thermo Fisher Scientific, Frederick, MD) was used for the cell culture experiments. 96-well format collagen type I coated plates of human HepaRG cells were prepared using established methods. Briefly, cryopreserved HepaRG cells were thawed, plated at a density of approximately 100,000 cells/well in HepaRG Thaw, Plate, and General Purpose media (HPRG770, Thermo Fisher Scientific), and incubated for 48 hours. 0.5% DMSO was selected as vehicle control to balance the requisite need of DMSO in HepaRG cultures to maintain differentiation (for example, baseline metabolism, proportions of hepatocytes vs. cholangiocytes), while enabling further hepatic receptor pathway activation (for example, PXR and CAR) in response to chemical exposure. 48 hours after plating, the culture medium was replaced with HepaRG Serum-Free Incudtion Media. Cells were exposed to each test chemical in duplicate and maintained in CO2 incubators for another 48 hours. Chemical plates were thawed to room temperature and 200x concentrations of treatment groups were prepared. 8-point conentration-reponse curves were made with the highest exposure at 100 uM, followed by half-log dilutions, all in 0.5% DMSO. Each test plate contained variouse controls, induction positive controls (1mM phenobarbital), cytotoxicity positive controls ([…] aflatoxin B1), vehicle controls (0.5% DMSO), and total lysis controls (0.5% DMSO). Cell morphology images were taken using an Essen IncuCyte FLR automated microscope, with six 96-well plates imaged in about 24 minutes. Images were captured and exported and JPEG files. Spent culture media was transfered to black-well plates for the LDH assay, and remaining media was sorted at -80 C for later use. Cells were treated with RLT buffer and frozen until shipped for gene expression analysis. Total RNA was isolated from the cell suspension in 75 uL of Buffer RLT (Qiagen, Germantown, MD 20874) by Quintiles/Expression Analysis (Durham, NC) using a custom isolation procedure. Total RNA from each plate well was transferred to a preamplification plate. Fluidigm's 96.96 Dynamic ArrayTM (Fluidigm, Amsterdam, the Netherlands) technology was used for gene expression analyses by quantitative reverse transcription polymerase chain reaction (qRT-PCR, performed by Quintiles/Expression Analysis, Durham, NC)89. Standard TaqManTM Assays (Applied Biosystems/ThermoFisher Scientific, Foster City, CA) were used to assess the expression of 93 genes selected based on their selectivity and sensitivity to important hepatic receptors known to be modulated by environmental chemicals; importance in human hepatocyte functionality; and hepatotoxicity. […]
On to `Cc1c(-c2cccnc2)c2ccccc2n1CCCCC(=O)O`, for which the outcome was inactive.
For the compound `COCCOCCOCCOC`, the compound was classed as inactive.
On to `NC(=O)NO`, for which the outcome was inactive.
As for `CC[C@H]1CC[C@H](NCc2cc3c(cc2OC)[C@H]2C[C@H]2C(=O)N3C)[C@H](c2ccccc2)N1`, the AC50 is 57.7 µM (active).
In the case of `CC(C)=CCC/C(C)=C\CO`, the outcome was inactive.
Turning to `CNCc1ccc(NC(=O)c2c[nH]c3c2C(=O)CCC3)cc1`, the compound was called inactive.
Turning to `Cc1[nH]cnc1C[C@H]1CCc2c(C)c3ccccc3n2C1=O`, the AC50 was 29.9 µM (active).
Consider `CC(O)CN(CCN(CC(C)O)CC(C)O)CC(C)O` (stereo not given), for which the half-maximal activity concentration (AC50) is 12.4 µM (active).
On to `CC(=O)c1ccc2c(c1)[C@H](NC(=O)c1ccc(F)cc1)[C@@H](O)C(C)(C)O2`, for which the result was inactive.
As for `CC(C)(O)c1coc(S(=O)(=O)NC(=O)Nc2c3c(cc4c2CCC4)CCC3)c1`, the outcome was inactive.
In the case of `CC(C)c1cccc(C(C)C)c1N1C(=O)c2ccc(O)cc2C1=O`, the half-maximal activity concentration (AC50) is 82.1 µM (active).
As to `Cc1ccc(S(=O)(=O)O)cc1C`, the compound was called inactive.
Consider `O=C(CCCCCCCCc1cccnc1)N1CCC(C=C(c2ccccc2)c2ccccc2)CC1`, for which the AC50 was 50 µM (active).
In the case of `CC(C)CCCCCCOC(=O)c1ccc(C(=O)OCCCCCCC(C)C)c(C(=O)OCCCCCCC(C)C)c1`, the result was inactive.
Consider `CCN(C(=O)c1cc(C)cc(OC[C@H](C)Nc2ccncc2)c1)C(C)C`, for which the concentration at half-maximal activity (AC50) was 5.84 µM (active).
With `C[C@](N)(Cc1ccc(O)c(O)c1)C(=O)O`, the compound was classed as inactive.
Regarding `Cc1ccc(N)cc1O`, the half-maximal activity concentration (AC50) was 26.3 µM (active).
As to `O=C1CCCCCN1`, the compound was classed as inactive.
As for `Cn1c(=O)c2c(ncn2C)n(C)c1=O`, the result was inactive.
Consider `Cn1cnc([N+](=O)[O-])c1Sc1ncnc2nc[nH]c12`, for which the call was inactive.
Turning to `O=C(O)c1cccc(N(Cc2cccnc2)c2ccc(OC(F)F)c(OC(F)F)c2)c1`, the AC50 is 81.3 µM (active).
Still for that read-out and setting: under `COCCOc1cc2cc(C(=O)NC3CCN(C(C)C)CC3)n(CC(=O)Nc3ccc(Cl)cn3)c2cn1` stands 32.5 µM (active).
With `CC(C)CCCCCCCOC(=O)CCCCC(=O)OCCCCCCCC(C)C`, the compound was called inactive.
In the case of `On1ccccc1=S`, the call was inactive.
As for `CCn1nc(Cc2ccccc2)cc1C1CCN(C[C@H]2C[C@H](N(C)[C@@H](C(=O)O)C(C)C)C[C@@H]2c2cccc(F)c2)CC1`, the compound was called inactive.
With `Cc1ccc(C)c(O)c1`, the result was inactive.
In the case of `O=C1CCC(N2C(=O)c3ccccc3C2=O)C(=O)N1` (stereo not given), the outcome was inactive.
For the compound `C1N2CN3CN1CN(C2)C3`, the compound was classed as inactive.
`Cn1c(=O)cc(Oc2ccc(F)cc2F)c2cnc(NCC(C)(C)O)nc21`: the compound was classed as inactive.
`CCCCCCc1ccc(O)cc1O`: the outcome was inactive.
`Oc1ccc2c(c1)-c1ccccc1C2`: the call was inactive.
For the compound `O=C(OC[C@H]1O[C@@H](OC(=O)c2cc(O)c(O)c(OC(=O)c3cc(O)c(O)c(O)c3)c2)[C@H](OC(=O)c2cc(O)c(O)c(OC(=O)c3cc(O)c(O)c(O)c3)c2)[C@@H](OC(=O)c2cc(O)c(O)c(OC(=O)c3cc(O)c(O)c(O)c3)c2)[C@@H]1OC(=O)c1cc(O)c(O)c(OC(=O)c2cc(O)c(O)c(O)c2)c1)c1cc(O)c(O)c(OC(=O)c2cc(O)c(O)c(O)c2)c1`, the AC50 is 15.2 µM (active).
Take `COc1cccc(-c2ccc(/C=C\CN3CCCCCC3)cc2Cl)c1`: the AC50 was 45.2 µM (active).
As to `CC1=CC(=O)CC(C)(C)C1`, the compound was called inactive.
For `CCNc1ccccc1`, the call was inactive.
On to `CC[C@H](C)C(=O)O[C@H]1C[C@@H](C)C=C2C=C[C@H](C)[C@H](CC[C@@H]3C[C@@H](O)CC(=O)O3)[C@H]21`, for which the AC50 was 12.1 µM (active).
With `Nc1cccc(N)c1`, the compound was classed as inactive.
Regarding `CCCN(C1CCN(C(=O)C2CCNCC2)CC1)[C@@H]1CCc2ccc(OC)cc2C1`, the half-maximal activity concentration (AC50) was 80.6 µM (active).
As for `Clc1nc(Cl)c(Cl)c(Cl)c1Cl`, the call was inactive.
For `C1=CCCC=CCCC=CCC1`, the call was inactive.

Broadly, the AC50 is the concentration at which the activity in the assay is half-maximal.
